Test results as given in PubChem BioAssay AID1159580 (chemical genetic matrix, 2015).
In all, about 5,500 compounds went through this assay and about 2,000 (36%) were called active. Another 18% or so got no clear call; they are omitted. No stated cut-off is given here; in the data, active means normalized growth mostly below about 0.91 (no sharp cut-off); inconclusive means no clear call, values can overlap the other calls; inactive means mostly above about 0.92. The list shows a part of the results.

Test: chemical genetic growth profiling, strain panel (AID 1159580);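 further: tested at 20 µM; growth read once vehicle control cultures reached saturation at 30 °C; 1 = growth at the plate median or of vehicle wells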
Conditions: S. cerevisiae deletion strains, growth OD

Measured: normalized growth

COc1c2c(nc3ccccc13)OC(C(C)(O)CO)C2 (stereo not given)
inactive: locus YAL040C, strain CLN3, stronger effect = lower value 1.01 | locus YCL061C, strain MRC1 (second series), stronger effect = lower value 1.01 | locus YDR363W, strain ESC2, stronger effect = lower value 0.993 | locus YER002W, strain NOP16, stronger effect = lower value 1.01 | locus YJR075W, strain HOC1, stronger effect = lower value 0.994 | locus YMR263W, strain SAP30, stronger effect = lower value 0.998 | locus YMR307W, strain GAS1, stronger effect = lower value 1.01 | locus YNL128W, strain TEP1, stronger effect = lower value 1.02 | locus YNL153C, strain GIM3, stronger effect = lower value 1.04 | locus YNL175C, strain NOP13, stronger effect = lower value 1.01 | locus YNL197C, strain WHI3, stronger effect = lower value 1.01 | locus YNL224C, strain SQS1, stronger effect = lower value 1.01 | locus YOR083W, strain WHI5 (second series), stronger effect = lower value 1 | locus YPL055C, strain LGE1, stronger effect = lower value 0.99 | locus YPL241C, strain CIN2, stronger effect = lower value 1
